Test results published in the supplement of paper PMC10981050.
Counter-ions that a name gives are not always drawn.

test system: MARIMO; experiment: cell viability relative to vehicle control; higher = less cytotoxic; conditions: 10 µM; SRSF2 genotype: SRSF2 P95H/wt
Method in brief: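 After removal of identity-inconsistent compounds, the Selleck bioactive, kinase and epigenetic probe libraries were screened on CRISPR-edited mutant clones and isogenic wild-type clones of four leukaemia lines. Plates were 384-well, each well holding 2000 cells in 50 µL medium and receiving a single 10 µM acoustically dispensed dose. CellTiter-Glo luminescence was read 48 h later, after the supernatant was taken off. Genedata Screener was used to express viability as percent of the on-plate vehicle control.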

| SMILES | cell viability |
| --- | --- |
| CC(C)n1nccc1-c1ncccc1COc1cccc(O)c1C=O [Voxelotor(GBT440, GTx011)] | 104% |
| Cc1ccc(N(CC2=NCCN2)c2cccc(O)c2)cc1 [Phentolamine Mesylate] | 90.3% |
| O=C(NO)c1cccc(C(=O)NCCc2ccccc2)c1 | 91.9% |
| O=c1ccn(C2OC(CO)C(O)C2O)c(=O)[nH]1 (stereo not drawn) | 99.2% |
| CC1(C)S[C@@H]2[C@H](NC(=O)[C@H](N)c3ccccc3)C(=O)N2[C@H]1C(=O)OCOC(=O)[C@@H]1N2C(=O)C[C@H]2S(=O)(=O)C1(C)C [Sultamicillin] | 93.1% |
| Cc1cc(OCCCS(C)(=O)=O)cc(C)c1-c1cccc(COc2ccc3c(c2)OC[C@H]3CC(=O)O)c1 | 93.2% |
| CCCC1O[C@@H]2C[C@H]3[C@@H]4CCC5=CC(=O)C=C[C@]5(C)[C@H]4[C@@H](O)C[C@]3(C)[C@]2(C(=O)CO)O1 (stereo partly drawn) [Budesonide] | 97.6% |
| CC(C)n1nc(-c2ccc(NC(=O)Nc3cc(C(F)(F)F)ccc3F)cc2)c2c(N)ncnc21 | 8.66% |

same assay, conditions: 10 µM; SRSF2 genotype: SRSF2 wt/wt

| SMILES | cell viability |
| --- | --- |
| O=C(Nc1cc(Cl)cc2c1[nH]c1cnccc12)c1cccnc1 | 116% |
| Cc1cc(-c2ccc(/N=N/c3ccc4c(S(=O)(=O)O)cc(S(=O)(=O)O)c(N)c4c3O)c(C)c2)ccc1/N=N/c1ccc2c(S(=O)(=O)O)cc(S(=O)(=O)O)c(N)c2c1O [Evans Blue] | 72.2% |
| COc1cc(N2CCN(C)CC2)ccc1Nc1ncc2c(n1)N(C)c1ccccc1C(=O)N2 | 90.1% |
| COc1cc2c(cc1OC)-c1cc3ccc(OC)c(OC)c3c[n+]1CC2 [Palmatine chloride] | 93% |
| C[C@H]1CO[C@@H]2Cn3cc(C(=O)NCc4ccc(F)cc4F)c(=O)c(O)c3C(=O)N12 | 95.4% |
| CN(C)CCc1c[nH]c2ccc(Cn3cncn3)cc12 [Rizatriptan Benzoate (Maxalt)] | 82.7% |
| Cc1ccc(NC(=O)C2(c3ccc4c(c3)OC(F)(F)O4)CC2)nc1-c1cccc(C(=O)O)c1 [VX-809 (Lumacaftor)] | 113% |
| C=CC(=O)Nc1cccc(Nc2nc(Nc3ccc(Oc4ccnc(C(=O)NC)c4)cc3)ncc2F)c1 | 83.8% |
| Cc1cc(Nc2ncc(Cl)c(Nc3ccccc3S(=O)(=O)C(C)C)n2)c(OC(C)C)cc1C1CCNCC1 [Ceritinib (LDK378)] | 0.23% |
| C[C@@H](Oc1cc(-n2cnc3ccc(CN4CCN(C)CC4)cc32)sc1C(N)=O)c1ccccc1C(F)(F)F | 34.3% |
| CC(C)c1onc(-c2c(Cl)cccc2Cl)c1COc1ccc(/C=C/c2cccc(C(=O)O)c2)c(Cl)c1 | 98.6% |
| C[C@@H]1O[C@@H](O[C@H]2[C@H](Oc3cc(O)c(C(=O)CCc4ccc(O)cc4)c(O)c3)O[C@H](CO)[C@@H](O)[C@@H]2O)[C@H](O)[C@H](O)[C@H]1O [Naringin Dihydrochalcone (Naringin DC)] | 105% |
| CC(=O)[C@H]1CC[C@H]2[C@@H]3CCC4=CC(=O)CC[C@]4(C)[C@H]3CC[C@]12C [Progesterone (Prometrium)] | 38.8% |
| CCOc1cc(C=O)ccc1OC(C)=O [Ethyl vanillin acetate] | 108% |
| Clc1ccc(CSC(Cn2ccnc2)c2ccc(Cl)cc2Cl)cc1 (stereo not drawn) [Sulconazole Nitrate] | 43.2% |
| Cc1[nH]c(/C=C2\C(=O)Nc3ccc(S(=O)(=O)Cc4c(Cl)cccc4Cl)cc32)c(C)c1C(=O)N1CCC[C@@H]1CN1CCCC1 | 87.6% |
| CN(C)CCCC1(c2ccc(F)cc2)OCc2cc(C#N)ccc21 (stereo not drawn) [Citalopram HBr] | 108% |
| Cc1cc(Nc2cc(N)ncn2)c(=O)n2c1C(=O)NC21CCCCC1 | 98.2% |
| COc1ccc2c(c1O)-c1c(O)c(OC)cc3c1[C@H](C2)[N+](C)(C)CC3 [Magnoflorine] | 105% |
| CN1CCN(c2ccc(Nc3cc(-c4cccc(-n5ccc6cc(C7CC7)cc(F)c6c5=O)c4CO)cn(C)c3=O)nc2)CC1 | 0.49% |

| SMILES | cell viability |
| --- | --- |
| Cc1cccc(C)c1N(CC(=O)Nc1ccc(-c2ncon2)cc1)C(=O)C1CCS(=O)(=O)CC1 [Amenamevir] | 106% |
| O=C1C[C@@H]2[C@@H](CO)[C@H](O)C[C@@H]2O1 [Corey Lactone Diol] | 110% |
| CC(=O)/N=c1/sc(S(N)(=O)=O)nn1C [Methazolamide] | 111% |
| O=C(NCc1ccncc1)C12CC3CC(C1)CC(c1ccc(Cl)cc1)(C3)C2 | 74.2% |
| COc1cc2c(=O)c(-c3ccc(O)cc3)coc2cc1O[C@@H]1O[C@H](CO)[C@@H](O)[C@H](O)[C@H]1O [Glycitin] | 103% |
| O=c1cc(-c2ccccc2)oc2c1ccc1ccccc12 [alpha-Naphthoflavone] | 96.5% |
| CC(CN(C)C)Oc1nc(Nc2cc3cccc(Cl)c3cn2)cnc1C#N (stereo not drawn) | 56.3% |
| C[C@@H](Oc1ccc2[nH]nc(/C=C/c3cnn(CCO)c3)c2c1)c1c(Cl)cncc1Cl | 5.47% |
| C1=N/C2=N/c3ccc(OCCN4CCCC4)c(c3)COC/C=C/COCc3cccc(c3)C(=C1)N2 [Pacritinib (SB1518)] | 0.42% |
| C[C@H]1C[C@H]2[C@@H]3CCC4=CC(=O)C=C[C@]4(C)[C@@]3(F)[C@@H](O)C[C@]2(C)[C@@]1(O)C(=O)CO [Betamethasone (Celestone)] | 98.4% |
| OCCN(CCO)c1nc(N2CCCCC2)c2nc(N(CCO)CCO)nc(N3CCCCC3)c2n1 [Dipyridamole (Persantine)] | 114% |
| CCOc1ccccc1OC(c1ccccc1)C1CNCCO1 (stereo not drawn) [Reboxetine mesylate] | 91.7% |
| CC(C)n1nccc1-c1ncccc1COc1cccc(O)c1C=O [Voxelotor(GBT440, GTx011)] | 103% |
| Cc1ccc(N(CC2=NCCN2)c2cccc(O)c2)cc1 [Phentolamine Mesylate] | 95.2% |
| O=C(NO)c1cccc(C(=O)NCCc2ccccc2)c1 | 86.8% |
| O=c1ccn(C2OC(CO)C(O)C2O)c(=O)[nH]1 (stereo not drawn) | 97.5% |
| CC1(C)S[C@@H]2[C@H](NC(=O)[C@H](N)c3ccccc3)C(=O)N2[C@H]1C(=O)OCOC(=O)[C@@H]1N2C(=O)C[C@H]2S(=O)(=O)C1(C)C [Sultamicillin] | 101% |
| Cc1cc(OCCCS(C)(=O)=O)cc(C)c1-c1cccc(COc2ccc3c(c2)OC[C@H]3CC(=O)O)c1 | 104% |
| CCCC1O[C@@H]2C[C@H]3[C@@H]4CCC5=CC(=O)C=C[C@]5(C)[C@H]4[C@@H](O)C[C@]3(C)[C@]2(C(=O)CO)O1 (stereo partly drawn) [Budesonide] | 103% |
| CC(C)n1nc(-c2ccc(NC(=O)Nc3cc(C(F)(F)F)ccc3F)cc2)c2c(N)ncnc21 | 4.51% |
